Measurements: PubChem BioAssay

target: Dihydroorotate dehydrogenase (quinone), mitochondrial (Plasmodium falciparum (isolate 3D7)) (UniProt Q08210); experiment: PfDHODH enzyme inhibitors, primary screen, biochemical, C-terminal His tag, absorbance 600 nm (AID 1175); details: DCIP absorbance 600 nm, higher = more signal, called active from +8 up or from −8 down;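 also: recombinant parasite enzyme with a five histidine tag at its C terminus; test concentration not given here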
Sequence (Q08210 whole entry, looked up): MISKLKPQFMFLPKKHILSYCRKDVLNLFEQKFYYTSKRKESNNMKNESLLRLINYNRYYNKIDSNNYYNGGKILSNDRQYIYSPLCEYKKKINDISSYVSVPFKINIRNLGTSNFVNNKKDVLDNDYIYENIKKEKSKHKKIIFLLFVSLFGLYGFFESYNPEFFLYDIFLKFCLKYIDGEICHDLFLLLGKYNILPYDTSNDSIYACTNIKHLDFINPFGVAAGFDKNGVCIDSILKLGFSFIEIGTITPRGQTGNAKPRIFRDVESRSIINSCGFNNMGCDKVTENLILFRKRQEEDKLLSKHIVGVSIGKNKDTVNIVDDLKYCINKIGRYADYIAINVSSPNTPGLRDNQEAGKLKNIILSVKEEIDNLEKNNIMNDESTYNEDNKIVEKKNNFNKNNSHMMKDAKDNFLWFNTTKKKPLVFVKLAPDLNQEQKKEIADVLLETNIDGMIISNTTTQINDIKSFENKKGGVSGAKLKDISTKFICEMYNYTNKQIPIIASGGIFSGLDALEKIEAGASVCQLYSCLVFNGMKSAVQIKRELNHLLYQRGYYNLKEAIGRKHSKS

Composite z-score, inactive:
COc1ccc(COC(=O)NN=C2C[C@@H](O)[C@@H](O)[C@@H]3[C@@H]4C(=O)N(Cc5ccccc5)C(=O)[C@@H]4CC[C@@H]23)cc1 0.207
O=C1C=C[C@@H](O)[C@@H]2[C@@H]3C(=O)N(Cc4ccccc4)C(=O)[C@@H]3CC[C@@H]12 -0.136
CCCC[C@H]1CN2[C@@H](CC[C@@H](C)[C@@H]2c2ccc(Br)cc2)C(=O)O1 -0.355
COc1ccc(O[C@H]2C=C[C@@H](C#Cc3ccccc3)O[C@@H]2CO)cc1 -0.759
O=C(NCCC[N+]1=CC=NC1c1ccccc1)N1CCCc2nc(-c3ccc(Br)cc3)ccc21 (configuration not stated) 1.01
C[C@H]1CC[C@@H](C(=O)O)N[C@@H]1c1ccc(C#Cc2ccccc2)cc1 -1.36
CC(C)CN1CCc2nc(-c3ccccc3)c3c(c2C1)CO[C@@H](C)C3 0.638
COc1ccc(COC(=O)NN=C2C[C@@H](O)[C@@H](O)[C@@H]3[C@@H]4C(=O)N(Cc5ccc6c(c5)OCO6)C(=O)[C@@H]4CC[C@H]23)cc1 -0.394
COC(=O)C(C(=O)OC)C1CCCC(=O)C1 (configuration not stated) 0.437
CC(C)[C@@H](OCc1ccccc1)[C@H](C)C=NOC[C@@H](O)[C@H]1O[C@@H]2OC(C)(C)O[C@@H]2[C@H]1O 0.188
CCc1cc2c(nc1CC)CCN(CCC(C)=NO[C@@H]1O[C@H](COC(C)=O)[C@@H](OC(C)=O)[C@H](OC(C)=O)[C@H]1OC(C)=O)C2 -2.7
COC(=O)[C@H](C)NC(=O)CCC1CC(OC(=O)NCCc2ccc(F)cc2)CC2(CCCC(COC(=O)NCCc3ccccc3OC)O2)O1 (some centres not stated) 0.098
CCOC(=O)[C@H](CC(C)C)NC(=O)CCC1CC(OC(=O)NCc2ccc3c(c2)OCO3)CC2(CCCC(COC(=O)NCCc3ccc(Cl)cc3)O2)O1 (some centres not stated) -0.704
CC(CCN1CCc2nc(-c3ccccc3)c(-c3ccccc3)cc2C1)=NOC(C)CN1CCCc2nc(C)c(C)cc21 (configuration not stated) 0.417
O=C1[C@H]2[C@H]3[C@H](O)[C@H](O)CC(=NO[C@@H]4O[C@H](CO)[C@@H](O)[C@H](O)[C@H]4O)[C@@H]3CC[C@H]2C(=O)N1C[C@@H]1CCCO1 -2.39
COc1ccc(O[C@H]2C=C[C@@H](c3ccccc3)O[C@@H]2COC(=O)CCC(C)=NOC[C@@H](O)COCc2ccco2)cc1 -2.35
CC(C)=CCCC(C)=CCON=C1C[C@@H](O)[C@@H](O)[C@@H]2[C@@H]3C(=O)N(c4cccc(Oc5ccccc5)c4)C(=O)[C@@H]3CC[C@H]12 -0.141
CO[C@@H]1C=CCC(=O)N[C@@H](C)C(=O)OC[C@@H](NS(=O)(=O)c2ccc(C)cc2)[C@H](C)C=CCC(=O)OC[C@H]1C -0.165
COc1ccc(COC(=O)NN=C2C[C@@H](O)[C@@H](O)[C@@H]3[C@@H]4C(=O)N(c5cccc(Oc6ccccc6)c5)C(=O)[C@@H]4CC[C@H]23)cc1 -2.56
CCOC(=O)CCN1C(=O)[C@H]2[C@H]3[C@H](O)[C@H](O)CC(=NNC(=O)OCc4ccccc4)[C@H]3CC[C@H]2C1=O -0.192
CO[C@@H](C(C)C)[C@@H](C)C1OC(=O)CC1O (some centres not stated) -0.531
CCN1C(=O)[C@H]2[C@H]3[C@H](O)[C@H](O)CC(=NO[C@H](C)c4cn([C@@H]5COC[C@H]5O)nn4)[C@@H]3CC[C@H]2C1=O 0.871
CCOC(=O)[C@H](CC(C)C)NC(=O)CCC1CC(OC(=O)NCCc2ccc(F)cc2)CC2(CCCC(COC(=O)NCc3cccc(C(F)(F)F)c3)O2)O1 (some centres not stated) 0.324
O=C1CCCC=C1C(O)C1CCCCC1 (configuration not stated) -1.76
COc1ccc(COC(=O)NN=C2C[C@@H](O)[C@@H](O)[C@@H]3[C@@H]4C(=O)N(C5CCCCC5)C(=O)[C@@H]4CC[C@@H]23)cc1 -1.39
O=C1C2=CC[C@H]3C(=O)N(C4CCCCC4)C(=O)[C@H]3[C@H]2[C@H](O)[C@@H]2O[C@H]12 -3.96
O=C1C[C@@H](O)[C@@H](O)[C@@H]2[C@@H]3C(=O)N(C4CCCCC4)C(=O)[C@@H]3CC[C@@H]12 -0.506
